PubChem BioAssay (NCATS)
Inconclusive results are not listed. The source made the active and inactive calls. The call rests on the fitted dose curve; in most records, active means well fitted inhibition curve with a large enough effect; inconclusive means small, poorly fitted or top-dose-only effect; inactive means flat fitted curve, though single readings scatter.

What was measured:
Experiment in all cases: qHTS profiling for inhibitors of Plasmodium falciparum proliferation (AID 504749); further: nearly all actives have a fitted effect of over 60% in size
Details in all cases: P. falciparum in erythrocytes, SYBR Green DNA, 72 h; series mostly up to 28.7 µM
CP305 = test system: CP305
How it was run: (§1)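 Quantitative HTS: compounds pinned into medium, infected erythrocytes added (0.3% parasitemia, 2.5% hematocrit), 72 h culture at 37 C under 5% CO2. Saponin/Triton lysis with SYBR Green I, overnight RT, then fluorescence read.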

CP315 = test system: CP315
How it was run: as §1

CP325 = test system: CP325
How it was run: as §1

CP329 = test system: CP329
How it was run: as §1

DFO2036 = test system: DFO2036
How it was run: as §1

DIV14 = test system: DIV14
How it was run: as §1

DIV17 = test system: DIV17
How it was run: as §1

DIV30 = test system: DIV30
How it was run: as §1

Dd2 = test system: Dd2
How it was run: as §1

ECU = test system: ECU
How it was run: as §1

FAB9 = test system: FAB9
How it was run: as §1

GB4 = test system: GB4
How it was run: as §1

HB3 = test system: HB3
How it was run: as §1

ICS = test system: ICS
How it was run: as §1

JCK = test system: JCK
How it was run: as §1

N140 = test system: N140
How it was run: as §1

PAD = test system: PAD
How it was run: as §1

CP335 = test system: CP335
How it was run: as §1

P93_24 = test system: P93_24
How it was run: as §1

P94_40 = test system: P94_40
How it was run: as §1

Measured: Potency
Potency means the concentration at half of the fitted maximal effect.

C=C(C)[C@H]1CN[C@H](C(=O)O)[C@H]1CC(=O)O
not listed: CP335 | P93_24 | P94_40
inactive: all other assays above

CC(C)c1cccc(C(C)C)c1O
not listed: CP329 | DIV14 | GB4
inactive: all other assays above

CC(C)(C)NCC(O)c1cc(Cl)c(N)c(C(F)(F)F)c1 (stereo not drawn)
inactive: CP315 | CP329 | FAB9
active: DFO2036 5.01 µM | DIV14 6.01 µM | DIV17 7.57 µM | Dd2 12.6 µM | ECU 5.01 µM | GB4 12 µM | ICS 4.47 µM | JCK 11.2 µM | N140 2.82 µM | P93_24 3.55 µM | PAD 12.6 µM
